Columns and labels:
Type in all cases: functional
[1] = target: Solute carrier family 2, facilitated glucose transporter member 1 (Homo sapiens) (UniProt P11166); experiment: ST_JUDE_LEISH: Cytotoxicity at 2uM final concentration against transgenic Leishmania Mexicana promastigotes LmGLUT1 that are glucose transport deficient and complemented with the human glucose transporter GLUT1. Activity is measured by DNA content using SYBR green in vitro
[2] = target: Hexose transporter 1 (Plasmodium falciparum) (UniProt O97467); experiment: ST_JUDE_LEISH: Cytotoxicity at 2uM final concentration against transgenic Leishmania Mexicana promastigotes LmPfHT that are glucose transport deficient and complemented with the Plasmodium falciparum hexose transporter. Activity is measured by DNA content using SYBR green in vitro
[3] = target: Glucose transporter (Leishmania mexicana) (UniProt O61059); experiment: ST_JUDE_LEISH: Cytotoxicity at 2uM final concentration against transgenic Leishmania Mexicana promastigotes LmGT2 that are glucose transport deficient and complemented with the L. Mexicana glucose transporter 2. Activity is measured by DNA content using SYBR green in vitro

Chain of Solute carrier family 2, facilitated glucose transporter member 1 (Homo sapiens) (P11166 whole entry): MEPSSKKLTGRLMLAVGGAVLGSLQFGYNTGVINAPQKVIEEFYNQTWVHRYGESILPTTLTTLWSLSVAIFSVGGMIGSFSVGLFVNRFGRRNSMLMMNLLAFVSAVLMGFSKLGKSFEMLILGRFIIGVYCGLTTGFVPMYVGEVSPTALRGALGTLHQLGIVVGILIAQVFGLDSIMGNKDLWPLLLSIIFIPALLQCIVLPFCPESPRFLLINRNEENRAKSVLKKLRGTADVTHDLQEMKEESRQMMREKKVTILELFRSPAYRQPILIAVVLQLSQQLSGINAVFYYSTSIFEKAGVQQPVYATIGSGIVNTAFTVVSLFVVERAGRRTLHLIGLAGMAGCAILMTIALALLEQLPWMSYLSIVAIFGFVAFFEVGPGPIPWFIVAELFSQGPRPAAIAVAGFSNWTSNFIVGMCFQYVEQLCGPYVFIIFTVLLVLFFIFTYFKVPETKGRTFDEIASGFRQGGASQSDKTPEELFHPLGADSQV

Compound | inhibition [1] | inhibition [2] | inhibition [3]
CN(CCCCNC(=O)c1cc2ccccc2[nH]1)C1CC2(CCN(C(=O)OC(C)(C)C)CC2)c2ccccc21 (stereo not given) | -1.12% | -1.35% | -1.2%
c1ccc(-c2ccc3c(Nc4ccc5[nH]ccc5c4)ccnc3c2)nc1 | -1.13% | 0.56% | -0.96%
COc1ccc(-c2cccc(NC(=O)c3ccc(Cl)cc3)c2)cc1CN(C)CCN(C)C | 3.16% | 2.66% | 6.97%
COc1cc2nc(N3CCC(CNC(=O)c4cccc5cc[nH]c45)CC3)nc(N)c2cc1OC | 6.26% | 4.21% | 5.67%
O=S(=O)(Nc1cccc(CCN2CCC(N3CCCCC3)CC2)c1)c1ccc(-c2ccccc2)cc1 | 3.35% | 5.01% | 3.57%
CN(C)CCNCc1ccc(-c2cccc(-c3nc4ccccc4[nH]3)c2)cc1 | 10.5% | 8.93% | 8.27%
COc1ccc(CCN(C)CCCN2CCC(NC(=O)c3cccc4c(=O)c5ccccc5sc34)CC2)cc1OC | 2.6% | 1.86% | 5.63%
COc1cccc(OCC2CCCN(CCCCNC(=O)c3ccc(NC(=O)c4ccc(Cl)cc4)cc3)C2)c1 (stereo not given) | -2.42% | 1.68% | -1.92%
COc1cccc(NC(=O)NCCNc2ccnc(Nc3ccc(F)cc3)n2)c1 | 4.09% | 5.04% | 0.9%
CC=CC1CCNC(C(O)c2ccnc3ccc(OC)cc23)C1 (stereo not given) | 2.16% | 2.5% | 2.9%
N#Cc1ccc(N2CCN(C(=O)c3cccc(-c4noc(C(F)(F)F)n4)c3)CC2)nc1 | 0.27% | 0.91% | -0.23%
Cc1ccc(CN2CCC(C(=O)Nc3ccc(-c4cc5ccccc5[nH]4)cc3)CC2)o1 | 17.3% | 9.24% | 4.6%
CC(C)COc1ccc(Cl)cc1Cc1ccc(-c2nc3cc(CCN(C)C)ccc3[nH]2)o1 | 2.44% | 4.3% | 3.29%
N=c1sc2ccccc2n1CC(O)c1ccc(Cl)c(Cl)c1 (stereo not given) | -1.41% | 1.26% | 0.57%
CC(C)(C)Oc1ccc(NC(=O)c2ccccc2O)cc1 | 6.73% | 5.36% | 4.28%
CC(Oc1cc(-n2cnc3ccc(NC(=O)CCN4CCCCC4)cc32)sc1C(N)=O)c1ccccc1Cl (stereo not given) | 16.8% | 9.84% | 6.83%
Cc1nc(NCCc2c[nH]cn2)cc(NCc2ccccc2)n1 | 3.83% | 3.44% | 3.61%
O=C(NC1CCCCN(Cc2ccccc2O)C1)c1cccc(C(F)(F)F)c1 (stereo not given) | 2.43% | 1.72% | -4.05%

Compound | inhibition [1] | inhibition [2] | inhibition [3]
O=C(Nc1ccc(-c2ccc(-c3nc4cc(C(F)(F)F)ccc4[nH]3)cc2)cc1)Nc1ccc(F)c(F)c1F | -0.4% | -0.22% | -1.44%
COc1ccc(-c2ccc(NC(=O)c3ccc(C#N)cc3)cc2)cc1CN(C)CCN(C)C | 6.36% | 4.84% | 1.19%
CC(C)Sc1nc2c(c(=O)n1Cc1ccco1)C1(CCCC1)Cc1ccccc1-2 | 6.99% | 4.28% | 6.08%
COc1cccc(NC(=O)c2ccc(NCCCN3CC(C)CC(C)C3)c([N+](=O)[O-])c2)c1 (stereo not given) | 6.83% | 2.93% | 3.43%
COc1cc(C=NNc2cc(C)nc3c(OC)cccc23)cc(OC)c1OC | 7.21% | 3.3% | 3.68%
CN(C)c1ccc(CN2CCC(NC(=O)c3ccc(-c4cccc(F)c4)s3)CC2)cc1 | 4.53% | 5.36% | 1.82%
O=C(NC(c1ccccc1)c1ccc2cccnc2c1O)c1ccccc1 (stereo not given) | 4.04% | 6.18% | 4.35%
O=C(N[C@H]1CCN(Cc2ccc(OCCN3CCCC3)c(Cl)c2)C1)c1ccc(Cl)c(Cl)c1 | 8.03% | 16.6% | 6.8%
CCOC(=O)c1ccc(NC(=O)Nc2cccc(-c3ccc(-c4nc5ccccc5[nH]4)cc3)c2)cc1 | 5.47% | 1.48% | 3.89%
Cn1cnc2c(SCc3ccccc3OCc3ccccc3)ncnc21 | 6.91% | 5.44% | 4.68%
N#Cc1ccc2c(c1)CCN(CCC1CCC(NC(=O)Nc3cnc4ccccc4c3)CC1)C2 (stereo not given) | 2.8% | 3.15% | 2.03%
Cc1ccccc1CN1CCCN(Cc2ccc(C(=O)Nc3ccc(C(C)(C)C)cc3)cc2)CC1 | 6.33% | 3.39% | 3.55%
O=C(Nc1ccccc1)N(Cc1ccccc1-c1cccc(CNCCc2ccccc2)c1)C1CCN(Cc2ccccc2)CC1 | -1.02% | 0.26% | -0.84%
CCC(C)C#Cc1c(C)nc(N)nc1N (stereo not given) | 0.18% | 0.61% | 0.17%
O=C(Nc1ccc(Cl)cc1)N1CCN(C2CCCCC2)CC1 | 4.49% | 2.78% | 3.2%
CC(C)(CNCc1ccc(C(F)(F)F)cc1)c1nc(-c2ccc(Cl)c(O)c2)c(-c2ccncc2)[nH]1 | 0.52% | -0.09% | 0.02%
Cc1cccc2nc(-c3ccc(-c4cccc(CNCCN5CCNCC5)c4)cc3)[nH]c12 | 9.94% | 8.32% | 9.01%

— ChEMBL document CHEMBL3433997, “St. Jude Leishmania screening dataset” (2016)
